Data reported in PubChem BioAssay AID602252 (Broad Institute, 2012).
In all, about 300,000 compounds went through this assay and about 2,700 (0.9%) were called active. The sample holds actives, similar compounds and a random draw of the others, so the mix is not that of the screen.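 The calls were made as follows: active = mean inhibition of at least 30% with at least half of replicates also reaching 30%; inconclusive = no clear call, values can overlap the other calls; inactive = the rest.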

Each molecule was assayed against Golgi-associated PDZ and coiled-coil motif-containing protein (Homo sapiens) (UniProt Q9HD26) (assay: untagged CAL PDZ binding inhibitors, primary screen, biochemical, fluorescence polarization, HTS (AID 602252;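 also: 0% = DMSO neutral control and 100% = excess unlabeled competitor peptide PRC23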)). Details: purified CAL PDZ, TMR-peptide fluorescence polarization, 1 h; at 24.9 µM; active compounds read high.

inhibition, inactive:
Cc1csc(NC(=O)C2CCN(S(=O)(=O)c3ccccc3)CC2)n1 3.13%
COc1ccc(S(=O)(=O)N2CCOCC2)cc1NC(=O)c1ccc(OCC(C)C)c(OC)c1 -4%
O=C(N[C@H]1C/C=C\C(c2ccc(F)cc2)N(Cc2ccccc2)C(=O)C1)OCC1c2ccccc2-c2ccccc21 (stereo not given in full) -2.32%
Cc1ccc2[nH]cc(CCNC(=O)c3ccc([N+](=O)[O-])cc3)c2c1 -3.1%
O=C(Nc1nnc(SCc2ccccc2Cl)s1)c1cccc([N+](=O)[O-])c1 -3.54%
Cn1nc(C(C)(C)C)c([N+](=O)[O-])c1C(N)=O -0.311%
COc1ccccc1N1CCN(/N=C\C(Br)=C\c2ccccc2)CC1 1.35%
Cc1ccc(S(=O)(=O)NCCC(c2ccccc2)c2ccccc2)cc1C(=O)O 3.3%
Cc1ccc(C(=O)Nc2ccccc2-c2ccccc2)cc1S(=O)(=O)Nc1ccccc1 -1.73%
O=C(c1ccc2c(c1)C(=O)N(Cc1ccncc1)C2=O)N1CCN(S(=O)(=O)c2ccc(OC(F)(F)F)cc2)CC1 -4.84%
O=C(O)CN(Cc1ccco1)S(=O)(=O)c1ccccc1 -2.04%
CSCCC(NS(=O)(=O)c1ccc(C)cc1)C(=O)N(C)CC(=O)Nc1ccccc1Br (stereo not given) 0.255%
Cc1cccc(C)c1NC(=O)CNC(=O)C1CCCC1 -2.92%
CC1CCCCC1NCC(=O)Nc1ccccc1C(=O)Nc1ccccc1 (stereo not given) -1.41%
Cc1oc2nc(SCC(=O)NCc3cccnc3)nc(N)c2c1C -4.94%
CCCN(CCC)S(=O)(=O)c1cc2c(cc1Br)CCN2C(=O)CC 0.953%
COCC(=O)N(C)[C@H]1C[C@H]2c3cc(Oc4ccccc4C)ccc3CCN2C(=O)[C@H]1[C@H](C)O -3.46%
O=C(Nc1c(Br)cc2c(c1Br)Cc1ccccc1-2)C(F)(F)F -4.34%
CCCCN(C(=O)CSCc1ccc(C)cc1)c1c(N)n(Cc2ccccc2)c(=O)[nH]c1=O -2.71%
Cc1cc(C(=O)COc2ccc(Br)cc2F)c(C)n1C1CC1 -6.1%

inhibition, active:
CCOC(=O)C(=O)Nc1nc(-c2ccccc2)c(CC)s1 65.4%
CC1(C)N=C(N)NC(Nc2ccc(Cl)cc2)=N1 46.4%
CS(=O)(=O)c1sc(C(=O)NC(=S)Nc2ccc(OC(F)(F)F)cc2)c2c1C=CCC2 106%
OCCC1CN(Cc2ccc3nsnc3c2)CCN1C1CCCCC1 (stereo not given) 77%
CCc1nnc(NC(=O)c2cc(S(=O)(=O)N3CCCCC3)ccc2C)s1 77.7%
